Results: ChEMBL document CHEMBL4513216, “Probing the Open Global Health Chemical Diversity Library for Multistage-Active Starting Points for Next-Generation Antimalarials” (ACS Infect Dis, 2020)
Screen size: about 69,000 compounds; about 8,600 (12%) showed an effect of 50% or more. This excerpt belongs to a sample that is enriched for strong results.

tested on: Plasmodium berghei; assay: Screen against P. berghei liver stage (PbLuc), transformed with Luciferase, at 10uM; assay type: functional, HepG2; settings: tested at 10 uM

Compared with `COC(=O)CCNC(=O)c1ccc(OCc2ccccc2)nc1`, `COc1ncc(C(=O)NCc2ccccc2)cn1` is higher in INHIBITION: -8.91% for the first, 64.2% for the second.

First: CCOc1ccc(CNC(=O)c2cnc(OC)nc2)cc1
Second: COc1ncc(C(=O)NCc2ccc(Br)cc2)cn1
The INHIBITION of the first is lower: 52.7% for the first, 59.8% for the second.

Going from `COc1ccc(CNC(=O)c2ccc(Br)cn2)cc1` to `COC(=O)c1ccc(C(=O)NCc2ccc(Br)cc2)cn1`, the INHIBITION falls from 49% to 45.8%.

Going from `CCOc1cccc(C(=O)NCCC(=O)NCc2ccncc2)c1` to `CC(CCNC(=O)NCCc1ccncc1)c1ccccc1` (configuration not stated), the INHIBITION rises from -5.78% to 55.9%.

Compared with `Cc1cccc(C(=O)NCc2ccccc2)n1`, `CNc1cccc(C2CCCN(C(=O)Cc3ccccc3)C2)n1` (configuration not stated) is higher in INHIBITION: 21% for the first, 81.2% for the second.

Going from `CCNc1ncc(C(=O)NCc2ccc3nsnc3c2)cn1` to `CCCc1noc(-c2ccc(-n3ncc(C(=O)O)c3C)nc2)n1`, the INHIBITION falls from 31.9% to 7.92%.

Compared with `CS(=O)(=O)CCN1CCCC1c1noc(C2CC2)n1` (configuration not stated), `CCN(Cc1cnn(C)c1)S(=O)(=O)N1CCCC1c1ccco1` (configuration not stated) is higher in INHIBITION: -38.2% for the first, 27.5% for the second.

First: Cc1cccc(S(=O)(=O)N2CC[C@H]3[C@H]2CCN3c2ncccn2)c1
Second: CNc1cccc(C2CCCN(C(=O)c3ccncc3)C2)n1 (configuration not stated)
The INHIBITION of the first is lower: 5.36% for the first, 42.1% for the second.

Going from `NC(=O)c1cnn2c1NCC(CNCCc1cccs1)C2` (configuration not stated) to `CN(Cc1cn2c(n1)CN(C(=O)CC1CC1)CC2)Cc1ccco1`, the INHIBITION rises from 21.75% to 30.1%.

Compared with `COCC(C)NC(=O)CN1CCCC1` (configuration not stated), `Cc1ccc(OCC(=O)N2CCOCC(O)(CN3CCCC3)C2)cc1C` (configuration not stated) is higher in INHIBITION: -9.39% for the first, 37.9% for the second.

Compared with `O=S(=O)(Cc1cc(-c2ccccc2)no1)CC1CCCO1` (configuration not stated), `O=C(Cn1cc(-c2ccccc2)cn1)N1CCNC1=O` is higher in INHIBITION: -73.1% for the first, -7.53% for the second.

Compared with `CNc1cccc(C2CCCN(C(=O)c3cscn3)C2)n1` (configuration not stated), `CNc1cccc(C2CCCN(C(=O)c3cnccn3)C2)n1` (configuration not stated) is lower in INHIBITION: 51.5% for the first, -37% for the second.

Going from `CNc1cccc(C2CCCN(C(C)=O)C2)n1` (configuration not stated) to `CNc1cccc(C2CCCN(C(=O)c3ccn(C)n3)C2)n1` (configuration not stated), the INHIBITION rises from -1.58% to 26.3%.

Compared with `CN1CCN([C@@H]2CN(C(=O)CCOc3ccccc3)C[C@H]2O)CC1`, `O=C(C[C@@H]1COC[C@H]2CN(Cc3ccccn3)C[C@@H]12)N1CCOCC1` is higher in INHIBITION: 6.08% for the first, 33% for the second.

First: CC1CCN(c2nc3cn(-c4ccc(F)cc4)c(=O)c-3c[nH]2)CC1
Second: Cn1cc(-c2cc(C(=O)N3CCOCC3)c3ccc(F)cc3n2)cn1
The INHIBITION of the first is higher: 24.2% for the first, -27.5% for the second.

Compared with `CC(=O)Nc1ncc(S(=O)(=O)Nc2ccccc2F)s1`, `CNS(=O)(=O)CC(=O)N(Cc1c(F)cccc1Cl)C1CC1` is higher in INHIBITION: 15.9% for the first, 17.1% for the second.

First: Cn1nccc1CCC(=O)N1CCOC(c2cnccn2)C1 (configuration not stated)
Second: CCCc1n[nH]c(C2CN(C(=O)c3cncnc3C)CCO2)n1 (configuration not stated)
The INHIBITION of the first is lower: 2.71% for the first, 36.1% for the second.

Compared with `O=C(O)c1cc(-c2cn[nH]c2)cc(S(=O)(=O)N2CCSCC2)c1`, `O=C(c1cc(-c2cn[nH]c2)nc2ccc(F)cc12)N1CCSCC1` is higher in INHIBITION: -4.927% for the first, 51.8% for the second.

Compared with `O=C(c1cc(-c2cn[nH]c2)nc2cc(F)ccc12)N1CCS(=O)(=O)CC1`, `CCc1ccc2nc(-c3cnn(C)c3)cc(C(=O)N3CCCC3)c2c1` is lower in INHIBITION: 79.9% for the first, 7.3% for the second.

Going from `Cc1cc(C(=O)N2CCNC(c3ccccc3)C2)c2ccc(F)cc2n1` (configuration not stated) to `CCn1ccc2ccnc(CC3CN(C(=O)c4ccc(F)cc4)C3)c21`, the INHIBITION falls from 36.9% to 16.5%.

First: COCc1nnc2n1CCN(Cc1ccoc1)C2
Second: CN(Cc1cn2c(n1)CN(CC1CC1)CC2)Cc1ccco1
The INHIBITION of the first is higher: 33% for the first, 8.53% for the second.

Compared with `COCCC1CCN([C@@H]2c3ccccc3C3(CCNCC3)[C@H]2O)CC1`, `CC(=O)N[C@@H]1Cc2ccccc2[C@H]1Nc1nnc(C2CC2)o1` is higher in INHIBITION: 11.6% for the first, 52.6% for the second.

First: COc1ccc(-c2cc(C3CCCNC3)ccn2)cc1 (configuration not stated)
Second: COc1ccc(OC)c(C(=O)N2CCCCC2Cn2cccn2)c1 (configuration not stated)
The INHIBITION of the first is lower: -3.02% for the first, 14.4% for the second.

Going from `CN1CCCN(c2cnn(Cc3ccncc3)c(=O)c2)CC1` to `CN1CCCN(c2cnn(Cc3ccc(C(C)(C)C)cc3)c(=O)c2)CC1`, the INHIBITION falls from 54.8% to 15.7%.

First: Cn1c(Cn2ncc(N3CCCCC3)cc2=O)nc2ccccc21
Second: Cn1c(Cn2ncc(N3CCCC3)cc2=O)nc2ccccc21
The INHIBITION of the first is higher: 40.3% for the first, 37.6% for the second.

Going from `CN1CCN(c2cnn(Cc3ccc(S(C)(=O)=O)cc3)c(=O)c2)CC1` to `Cn1ncc(N2CCN(Cc3ccc(S(C)(=O)=O)cc3)CC2)cc1=O`, the INHIBITION falls from 51.5% to 27.6%.

Compared with `Cc1cc(C)n(Cc2cc(C(=O)N3CCCCC3c3nccs3)n[nH]2)n1` (configuration not stated), `Cc1nn(C)c(C)c1C1CCCN1Cc1nc(-c2ccccn2)no1` (configuration not stated) is higher in INHIBITION: 7.83% for the first, 11.9% for the second.

Compared with `CNC(=O)N(Cc1c(F)cccc1F)C1CCCC1`, `CC(=O)N(Cc1c(F)cccc1F)C1CCCC1` is higher in INHIBITION: 16.1% for the first, 58.3% for the second.

Going from `CS(=O)(=O)CCC(=O)N(CCc1cccc(F)c1)C1CC1` to `CS(=O)(=O)CCC(=O)N(Cc1c(F)cccc1F)C1CCCC1`, the INHIBITION rises from 40.7% to 55%.

First: CNS(=O)(=O)CC(=O)N(Cc1c(F)cccc1F)C1CCCC1
Second: O=C(CS(=O)(=O)Cc1ccc(F)cc1)NC1CCCCNC1=O (configuration not stated)
The INHIBITION of the first is higher: -5.59% for the first, -90.9% for the second.

First: Cn1nnnc1SC1CCN(c2ccccc2Cl)C1=O (configuration not stated)
Second: COc1ccc(CN2CCC3(CC2)CCN(c2cnn(C)c2)C3=O)cc1
The INHIBITION of the first is lower: 23.9% for the first, 43.9% for the second.

Compared with `Cc1cc(C[S+]([O-])Cc2ccccc2F)no1` (configuration not stated), `CCc1oc(C(=O)N[C@@H]2c3ccccc3C[C@@H]2O)cc1C` is lower in INHIBITION: 40.7% for the first, 12.9% for the second.

Compared with `CC(C)[C@]1(O)CN(C(=O)CNC(N)=O)C[C@H]1C`, `CCc1nnsc1C(=O)N1CCCC(n2nc(C)nc2C)C1` (configuration not stated) is lower in INHIBITION: 39.9% for the first, -10.75% for the second.

Compared with `CCOc1ccnc(NCc2nc(C)cc(=O)[nH]2)n1`, `CCOc1ccnc(NCCc2nc(C)cc(=O)[nH]2)n1` is lower in INHIBITION: 27.8% for the first, 23.3% for the second.

Compared with `CCOc1ccnc(NCc2nc(C)cc(C(F)(F)F)n2)n1`, `CCn1nc2nc(SCC(=O)O)cc(C(F)F)c2c1C` is lower in INHIBITION: 52.9% for the first, 20.4% for the second.

First: COCCCN(Cc1ccccn1)Cc1ccnn1C1CCCCO1 (configuration not stated)
Second: O[C@@]1(c2ccccn2)CC[C@H]2CN(Cc3ccccn3)C[C@H]21
The INHIBITION of the first is higher: 34.1% for the first, 29.3% for the second.

First: CN(Cc1cn2c(n1)CN(C1CCOCC1)CC2)Cc1ccco1
Second: CN(Cc1cn2c(n1)CN(C1CCOC1)CC2)Cc1ccco1 (configuration not stated)
The INHIBITION of the first is higher: 56.7% for the first, 10% for the second.

First: CN(Cc1cn2c(n1)CN(C(=O)C1CCOCC1)CC2)Cc1ccco1
Second: CN(Cc1cn2c(n1)CN(CC1CCOC1)CC2)Cc1ccco1 (configuration not stated)
The INHIBITION of the first is lower: -8.94% for the first, 53.2% for the second.

First: Cc1c(CCC(=O)Nc2ccc(Br)cn2)cnn1C
Second: Cc1c(C(C)Nc2ncnc3sccc23)cnn1C (configuration not stated)
The INHIBITION of the first is lower: 15.2% for the first, 55.5% for the second.

Compared with `Cc1nn(C)cc1C(C)Nc1ncnc2sccc12` (configuration not stated), `CC(Nc1ncnc2sccc12)c1cnn(C)c1` (configuration not stated) is higher in INHIBITION: 27.5% for the first, 38.7% for the second.

Going from `Cc1cc(SCC(=O)O)nc2nn(CC(F)F)c(C)c12` to `Cc1c2c(C(F)F)cc(SCC(=O)O)nc2nn1C`, the INHIBITION falls from 96% to 15.9%.

Going from `O=C(NCCc1ccccc1)NCC(O)c1cccc(F)c1` (configuration not stated) to `CC(CCNC(=O)NCCc1ccc(S(N)(=O)=O)cc1)c1ccccc1` (configuration not stated), the INHIBITION rises from -27% to 54.8%.

First: Cc1cc(NC(=O)NCCc2ccc(S(N)(=O)=O)cc2)n(C)n1
Second: Cc1cnc(CCNC(=O)C2CCN(S(=O)(=O)c3ccc(F)cc3)C2)s1 (configuration not stated)
The INHIBITION of the first is lower: -193% for the first, -21.8% for the second.

First: CC(c1cccc(S(N)(=O)=O)c1)N(C)CCc1ccccc1 (configuration not stated)
Second: CC(CCNC(=O)NCCNc1cnccn1)c1ccccc1 (configuration not stated)
The INHIBITION of the first is higher: 33.6% for the first, -10.4% for the second.

Compared with `Cc1cc(-c2cc(-c3cc(CC(=O)O)cs3)nc(N)c2C#N)oc1C`, `CCc1nc(C)c(C(=O)N[C@@H]2c3ccccc3C[C@@H]2O)o1` is lower in INHIBITION: 33.9% for the first, -5.22% for the second.

First: CC(=O)N[C@@H]1Cc2ccccc2[C@H]1Nc1ccncn1
Second: CC(=O)N[C@@H]1Cc2ccccc2[C@H]1Nc1cc(C2CC2)ncn1
The INHIBITION of the first is higher: 67.5% for the first, 35% for the second.

Compared with `O=C(C1CCCC1)N1CCC(Nc2ccncn2)CC1`, `O=C(c1ccncc1)N1C[C@H]2CC[C@@H](C1)N(C(=O)C1CCCC1)C2` is lower in INHIBITION: 49.9% for the first, -3.48% for the second.

First: Cc1cc(C(=O)NCCc2c(C)nn(C)c2C)nc(N2CCCCC2)n1
Second: Cc1ccc([C@]2(O)CC[C@H]3CN(Cc4cc(C)c(O)c(C)c4)C[C@H]32)nc1
The INHIBITION of the first is lower: -10.5% for the first, 45.5% for the second.

Compared with `O=C(CCn1nc(C(=O)Nc2ccccc2)ccc1=O)Nc1nccs1`, `Cc1ccc([C@]2(O)CC[C@H]3CN(Cc4ccncc4)C[C@H]32)nc1` is higher in INHIBITION: 13.1% for the first, 66.4% for the second.

Compared with `N#Cc1ccc(CC(=O)N2CCC(Nc3cccnn3)CC2)cc1`, `Cc1ccc([C@]2(O)CC[C@H]3CN(Cc4cccnc4)C[C@H]32)nc1` is higher in INHIBITION: -3.7% for the first, 41.2% for the second.

Going from `C=c1ncsc1=C1NC(c2cccc(CN3CCOCC3)c2)=NO1` to `COc1ncc(CN2C[C@@H]3CC[C@@](O)(c4ccc(C)cn4)[C@@H]3C2)cn1`, the INHIBITION rises from 12.6% to 41.2%.

Going from `CCn1cc(CN(C)S(=O)(=O)N2CCCC2c2ccco2)cn1` (configuration not stated) to `CN(Cc1cnn(C)c1)S(=O)(=O)N1CCCC1c1ccco1` (configuration not stated), the INHIBITION rises from 32% to 52.2%.

First: O=C(c1ccc(C2CCCN2C(=O)c2cscn2)s1)N1CCSCC1 (configuration not stated)
Second: CN(C)CC(=O)N1CCC2(CC1)COC(COc1ccccn1)C2 (configuration not stated)
The INHIBITION of the first is lower: -30.6% for the first, 35.3% for the second.

In the case of `CSc1ccc(CN2C[C@@H]3CC[C@@](O)(c4ccc(C)cn4)[C@@H]3C2)cc1`, the INHIBITION is reported as 75.3%.
